# From ChEMBL document CHEMBL1961873, “Compounds: GSK PKIS; Assays: Nanosyn kinase panel” (2012)
# Assays:
# [1] = molecular target: 5'-AMP-activated protein kinase catalytic subunit alpha-2 (Homo sapiens) (UniProt P54646); conditions: at 1 µM
# [2] = molecular target: T1, NUAK family SNF1-like kinase 1 (Homo sapiens) (UniProt O60285); conditions: at 0.1 µM
# T1 sequence (whole entry): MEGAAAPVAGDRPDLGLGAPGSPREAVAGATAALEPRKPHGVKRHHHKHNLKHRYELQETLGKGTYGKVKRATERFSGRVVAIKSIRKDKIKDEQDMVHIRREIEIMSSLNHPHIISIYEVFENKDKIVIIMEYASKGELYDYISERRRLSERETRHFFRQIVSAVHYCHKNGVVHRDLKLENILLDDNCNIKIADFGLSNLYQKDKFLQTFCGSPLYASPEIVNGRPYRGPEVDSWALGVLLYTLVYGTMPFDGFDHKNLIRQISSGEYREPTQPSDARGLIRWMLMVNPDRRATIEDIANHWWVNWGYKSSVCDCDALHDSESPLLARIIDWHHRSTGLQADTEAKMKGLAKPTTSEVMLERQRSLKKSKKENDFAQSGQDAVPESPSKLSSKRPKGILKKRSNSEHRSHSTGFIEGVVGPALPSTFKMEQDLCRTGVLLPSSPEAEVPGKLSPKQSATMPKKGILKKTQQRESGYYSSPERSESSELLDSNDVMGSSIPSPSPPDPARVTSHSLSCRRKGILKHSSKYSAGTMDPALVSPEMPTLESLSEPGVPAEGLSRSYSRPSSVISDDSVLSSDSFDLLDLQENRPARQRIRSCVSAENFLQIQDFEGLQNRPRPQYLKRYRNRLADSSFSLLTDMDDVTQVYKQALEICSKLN
# [3] = molecular target: T1, NUAK family SNF1-like kinase 1 (Homo sapiens); conditions: at 1 µM
# [4] = molecular target: T2, Serine/threonine-protein kinase BRSK1 (Homo sapiens) (UniProt Q8TDC3); conditions: at 0.1 µM
# T2 sequence (whole entry): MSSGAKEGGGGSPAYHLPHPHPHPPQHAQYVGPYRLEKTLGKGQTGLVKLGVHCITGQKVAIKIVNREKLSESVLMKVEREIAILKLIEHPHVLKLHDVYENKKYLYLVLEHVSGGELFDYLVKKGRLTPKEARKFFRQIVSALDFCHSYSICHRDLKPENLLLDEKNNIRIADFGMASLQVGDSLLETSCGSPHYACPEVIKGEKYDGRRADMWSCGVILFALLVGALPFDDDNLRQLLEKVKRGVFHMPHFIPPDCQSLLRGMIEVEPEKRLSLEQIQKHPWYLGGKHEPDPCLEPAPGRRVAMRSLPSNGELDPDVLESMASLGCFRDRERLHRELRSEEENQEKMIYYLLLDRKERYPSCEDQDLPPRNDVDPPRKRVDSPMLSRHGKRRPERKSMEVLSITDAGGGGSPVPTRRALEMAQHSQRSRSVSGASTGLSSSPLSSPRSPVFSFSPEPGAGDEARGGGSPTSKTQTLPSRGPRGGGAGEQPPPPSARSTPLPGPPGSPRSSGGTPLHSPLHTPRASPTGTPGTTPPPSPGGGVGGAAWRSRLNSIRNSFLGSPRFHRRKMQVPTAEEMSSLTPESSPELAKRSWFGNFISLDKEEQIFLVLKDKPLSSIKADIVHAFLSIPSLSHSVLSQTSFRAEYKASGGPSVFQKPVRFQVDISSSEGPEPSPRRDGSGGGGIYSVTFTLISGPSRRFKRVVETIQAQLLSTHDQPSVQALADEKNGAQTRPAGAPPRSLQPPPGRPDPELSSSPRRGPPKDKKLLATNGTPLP
# [5] = molecular target: T2, Serine/threonine-protein kinase BRSK1 (Homo sapiens); conditions: at 1 µM
# [6] = molecular target: T3, Serine/threonine-protein kinase BRSK2 (Homo sapiens) (UniProt Q8IWQ3); conditions: at 0.1 µM
# T3 sequence (whole entry): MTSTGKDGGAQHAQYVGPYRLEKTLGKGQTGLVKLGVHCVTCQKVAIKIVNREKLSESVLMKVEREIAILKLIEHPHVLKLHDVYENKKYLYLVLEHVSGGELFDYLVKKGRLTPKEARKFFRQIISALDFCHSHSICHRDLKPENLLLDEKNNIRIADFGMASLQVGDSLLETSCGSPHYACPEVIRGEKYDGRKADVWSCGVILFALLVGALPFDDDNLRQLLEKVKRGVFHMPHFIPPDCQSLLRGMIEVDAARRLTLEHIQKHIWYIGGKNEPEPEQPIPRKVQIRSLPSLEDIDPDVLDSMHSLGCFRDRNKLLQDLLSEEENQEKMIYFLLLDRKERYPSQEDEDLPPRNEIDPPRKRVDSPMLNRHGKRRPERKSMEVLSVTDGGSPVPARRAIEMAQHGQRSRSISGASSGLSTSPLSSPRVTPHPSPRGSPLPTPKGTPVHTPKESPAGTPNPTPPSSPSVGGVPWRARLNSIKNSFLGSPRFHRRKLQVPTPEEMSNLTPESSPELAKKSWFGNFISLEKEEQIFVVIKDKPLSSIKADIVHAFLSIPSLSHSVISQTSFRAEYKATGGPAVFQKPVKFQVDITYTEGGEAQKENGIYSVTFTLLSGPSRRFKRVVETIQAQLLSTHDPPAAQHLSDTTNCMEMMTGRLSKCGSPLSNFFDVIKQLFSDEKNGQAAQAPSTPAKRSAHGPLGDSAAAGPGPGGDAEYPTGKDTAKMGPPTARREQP
# [7] = molecular target: T3, Serine/threonine-protein kinase BRSK2 (Homo sapiens); conditions: at 1 µM
# [8] = molecular target: Calcium/calmodulin-dependent protein kinase type 1D (Homo sapiens) (UniProt Q8IU85); conditions: at 0.1 µM
# [9] = molecular target: Calcium/calmodulin-dependent protein kinase type 1D (Homo sapiens) (UniProt Q8IU85); conditions: at 1 µM
# [10] = molecular target: Calcium/calmodulin-dependent protein kinase type II subunit alpha (Homo sapiens) (UniProt Q9UQM7); conditions: at 0.1 µM
# [11] = molecular target: Calcium/calmodulin-dependent protein kinase type II subunit alpha (Homo sapiens) (UniProt Q9UQM7); conditions: at 1 µM
# [12] = molecular target: Calcium/calmodulin-dependent protein kinase type II subunit delta (Homo sapiens) (UniProt Q13557); conditions: at 0.1 µM
# [13] = molecular target: Calcium/calmodulin-dependent protein kinase type II subunit delta (Homo sapiens) (UniProt Q13557); conditions: at 1 µM
# [14] = molecular target: T4, Calcium/calmodulin-dependent protein kinase type IV (Homo sapiens) (UniProt Q16566); conditions: at 0.1 µM
# T4 sequence (whole entry): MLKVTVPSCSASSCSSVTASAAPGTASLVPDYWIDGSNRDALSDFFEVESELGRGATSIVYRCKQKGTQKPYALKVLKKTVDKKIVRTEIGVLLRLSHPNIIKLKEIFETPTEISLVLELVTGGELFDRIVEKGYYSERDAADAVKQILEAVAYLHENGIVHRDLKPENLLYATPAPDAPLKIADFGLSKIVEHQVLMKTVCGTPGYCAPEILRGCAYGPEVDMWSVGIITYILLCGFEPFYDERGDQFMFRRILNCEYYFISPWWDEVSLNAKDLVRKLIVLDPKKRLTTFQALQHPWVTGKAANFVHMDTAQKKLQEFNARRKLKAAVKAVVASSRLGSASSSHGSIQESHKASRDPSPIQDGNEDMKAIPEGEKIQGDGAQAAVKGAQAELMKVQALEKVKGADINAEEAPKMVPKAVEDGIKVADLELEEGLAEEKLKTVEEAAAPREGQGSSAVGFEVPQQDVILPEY
# [15] = molecular target: T4, Calcium/calmodulin-dependent protein kinase type IV (Homo sapiens); conditions: at 1 µM
# [16] = molecular target: T5, Serine/threonine-protein kinase Chk1 (Homo sapiens) (UniProt O14757); conditions: at 0.1 µM
# T5 sequence (whole entry): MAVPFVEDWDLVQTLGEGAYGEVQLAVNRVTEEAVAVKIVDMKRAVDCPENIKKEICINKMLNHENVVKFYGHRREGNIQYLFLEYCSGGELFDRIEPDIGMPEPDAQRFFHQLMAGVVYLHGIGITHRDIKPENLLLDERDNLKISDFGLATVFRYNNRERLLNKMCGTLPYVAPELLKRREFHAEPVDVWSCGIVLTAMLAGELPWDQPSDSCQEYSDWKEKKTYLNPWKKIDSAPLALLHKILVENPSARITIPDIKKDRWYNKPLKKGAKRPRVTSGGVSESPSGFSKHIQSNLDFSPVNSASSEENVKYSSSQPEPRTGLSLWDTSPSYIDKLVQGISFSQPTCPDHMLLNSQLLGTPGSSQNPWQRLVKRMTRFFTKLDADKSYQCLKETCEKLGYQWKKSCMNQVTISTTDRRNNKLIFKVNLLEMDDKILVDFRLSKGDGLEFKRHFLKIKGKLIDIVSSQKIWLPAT
# [17] = molecular target: T5, Serine/threonine-protein kinase Chk1 (Homo sapiens); conditions: at 1 µM
# [18] = molecular target: Serine/threonine-protein kinase Chk2 (Homo sapiens) (UniProt O96017); conditions: at 0.1 µM
# [19] = molecular target: Serine/threonine-protein kinase Chk2 (Homo sapiens) (UniProt O96017); conditions: at 1 µM
# [20] = molecular target: Death-associated protein kinase 1 (Homo sapiens) (UniProt P53355); conditions: at 0.1 µM;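 note: reported figure is the mean inhibition of DAPK1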
# Death-associated protein kinase 1 (Homo sapiens), sequence (P53355 whole entry, looked up): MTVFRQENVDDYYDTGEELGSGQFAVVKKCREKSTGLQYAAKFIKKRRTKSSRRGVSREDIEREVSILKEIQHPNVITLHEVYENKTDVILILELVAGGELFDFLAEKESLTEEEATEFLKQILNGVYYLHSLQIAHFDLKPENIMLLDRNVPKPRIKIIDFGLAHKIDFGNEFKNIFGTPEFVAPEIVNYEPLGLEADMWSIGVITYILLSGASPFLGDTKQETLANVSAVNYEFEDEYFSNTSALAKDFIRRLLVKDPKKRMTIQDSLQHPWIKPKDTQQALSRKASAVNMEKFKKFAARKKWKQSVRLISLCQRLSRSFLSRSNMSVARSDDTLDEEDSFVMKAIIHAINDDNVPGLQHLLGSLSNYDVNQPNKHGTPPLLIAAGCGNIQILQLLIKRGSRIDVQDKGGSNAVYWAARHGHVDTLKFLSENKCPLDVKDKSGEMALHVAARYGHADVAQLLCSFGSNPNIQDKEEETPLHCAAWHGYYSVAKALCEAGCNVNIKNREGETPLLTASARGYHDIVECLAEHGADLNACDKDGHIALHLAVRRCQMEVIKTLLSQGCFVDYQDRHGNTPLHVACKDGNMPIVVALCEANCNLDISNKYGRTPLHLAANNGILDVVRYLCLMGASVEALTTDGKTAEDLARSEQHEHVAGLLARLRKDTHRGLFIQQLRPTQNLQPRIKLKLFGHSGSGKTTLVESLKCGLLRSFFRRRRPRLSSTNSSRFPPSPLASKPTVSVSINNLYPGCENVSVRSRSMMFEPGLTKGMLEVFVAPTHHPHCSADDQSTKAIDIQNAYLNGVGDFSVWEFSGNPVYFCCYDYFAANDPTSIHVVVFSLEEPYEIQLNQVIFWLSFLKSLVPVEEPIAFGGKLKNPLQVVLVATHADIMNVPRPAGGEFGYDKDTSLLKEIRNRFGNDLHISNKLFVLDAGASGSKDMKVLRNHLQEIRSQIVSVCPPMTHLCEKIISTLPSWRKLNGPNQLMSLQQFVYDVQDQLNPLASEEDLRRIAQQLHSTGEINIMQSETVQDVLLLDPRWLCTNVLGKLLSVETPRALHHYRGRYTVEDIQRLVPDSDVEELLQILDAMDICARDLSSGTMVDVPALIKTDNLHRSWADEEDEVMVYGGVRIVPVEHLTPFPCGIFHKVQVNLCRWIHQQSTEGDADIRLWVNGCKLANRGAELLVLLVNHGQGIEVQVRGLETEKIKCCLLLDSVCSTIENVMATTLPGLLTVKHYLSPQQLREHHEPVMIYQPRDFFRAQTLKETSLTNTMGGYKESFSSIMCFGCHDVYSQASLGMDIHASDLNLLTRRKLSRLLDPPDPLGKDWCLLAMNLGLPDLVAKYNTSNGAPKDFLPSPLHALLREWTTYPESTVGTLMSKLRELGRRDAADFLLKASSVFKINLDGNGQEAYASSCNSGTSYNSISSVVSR
# Calcium/calmodulin-dependent protein kinase type 1D (Homo sapiens), sequence (Q8IU85 whole entry, looked up): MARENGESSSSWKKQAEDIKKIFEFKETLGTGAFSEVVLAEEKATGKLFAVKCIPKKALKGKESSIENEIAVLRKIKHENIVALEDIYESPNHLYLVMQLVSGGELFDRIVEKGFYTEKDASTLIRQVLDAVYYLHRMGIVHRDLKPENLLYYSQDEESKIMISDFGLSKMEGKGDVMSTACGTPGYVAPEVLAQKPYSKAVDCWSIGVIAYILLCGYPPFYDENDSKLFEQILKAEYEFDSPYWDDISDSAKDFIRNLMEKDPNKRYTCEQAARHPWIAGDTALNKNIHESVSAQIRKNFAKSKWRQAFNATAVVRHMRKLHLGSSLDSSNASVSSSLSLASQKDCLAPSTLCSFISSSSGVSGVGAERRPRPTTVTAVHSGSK
# Calcium/calmodulin-dependent protein kinase type II subunit alpha (Homo sapiens), sequence (Q9UQM7 whole entry): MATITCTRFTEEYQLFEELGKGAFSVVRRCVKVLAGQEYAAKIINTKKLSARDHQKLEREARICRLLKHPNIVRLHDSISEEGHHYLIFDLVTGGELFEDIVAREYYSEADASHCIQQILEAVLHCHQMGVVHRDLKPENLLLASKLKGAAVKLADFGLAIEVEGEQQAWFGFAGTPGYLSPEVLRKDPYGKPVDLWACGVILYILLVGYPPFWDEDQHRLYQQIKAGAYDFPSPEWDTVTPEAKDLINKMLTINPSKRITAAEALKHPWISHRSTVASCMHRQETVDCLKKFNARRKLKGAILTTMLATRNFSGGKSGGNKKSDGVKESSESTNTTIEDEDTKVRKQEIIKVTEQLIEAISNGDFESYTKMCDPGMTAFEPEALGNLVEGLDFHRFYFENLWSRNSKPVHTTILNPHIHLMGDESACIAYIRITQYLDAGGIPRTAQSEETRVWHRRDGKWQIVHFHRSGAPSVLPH
# Calcium/calmodulin-dependent protein kinase type II subunit delta (Homo sapiens), sequence (Q13557 whole entry): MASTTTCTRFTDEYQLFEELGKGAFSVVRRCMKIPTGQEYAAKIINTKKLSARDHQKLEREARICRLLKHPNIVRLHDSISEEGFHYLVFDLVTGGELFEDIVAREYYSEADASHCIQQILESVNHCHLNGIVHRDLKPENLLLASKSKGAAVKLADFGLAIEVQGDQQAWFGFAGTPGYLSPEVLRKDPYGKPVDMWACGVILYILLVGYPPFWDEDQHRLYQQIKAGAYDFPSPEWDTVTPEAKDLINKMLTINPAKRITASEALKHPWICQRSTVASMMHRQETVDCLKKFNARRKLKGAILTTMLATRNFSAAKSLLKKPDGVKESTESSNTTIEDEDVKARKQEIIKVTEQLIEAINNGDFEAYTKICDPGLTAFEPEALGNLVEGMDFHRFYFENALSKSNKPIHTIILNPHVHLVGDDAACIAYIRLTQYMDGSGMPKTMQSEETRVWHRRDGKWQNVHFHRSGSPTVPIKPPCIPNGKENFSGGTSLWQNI
# Serine/threonine-protein kinase Chk2 (Homo sapiens), sequence (O96017 whole entry): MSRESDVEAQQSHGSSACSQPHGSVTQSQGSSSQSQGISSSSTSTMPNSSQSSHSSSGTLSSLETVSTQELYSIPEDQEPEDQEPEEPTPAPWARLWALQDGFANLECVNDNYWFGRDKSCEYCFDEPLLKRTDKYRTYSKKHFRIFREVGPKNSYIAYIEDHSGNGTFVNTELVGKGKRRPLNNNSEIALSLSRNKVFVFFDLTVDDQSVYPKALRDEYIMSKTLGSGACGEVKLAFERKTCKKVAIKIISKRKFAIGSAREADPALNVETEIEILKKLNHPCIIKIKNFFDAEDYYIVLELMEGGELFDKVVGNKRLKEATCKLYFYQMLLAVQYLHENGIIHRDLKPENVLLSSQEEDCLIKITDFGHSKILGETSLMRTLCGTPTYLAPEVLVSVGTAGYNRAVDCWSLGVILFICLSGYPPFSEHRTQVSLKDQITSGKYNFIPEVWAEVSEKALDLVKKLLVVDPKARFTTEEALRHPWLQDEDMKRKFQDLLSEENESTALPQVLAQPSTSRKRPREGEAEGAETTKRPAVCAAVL
# 5'-AMP-activated protein kinase catalytic subunit alpha-2 (Homo sapiens), sequence (P54646 whole entry, looked up): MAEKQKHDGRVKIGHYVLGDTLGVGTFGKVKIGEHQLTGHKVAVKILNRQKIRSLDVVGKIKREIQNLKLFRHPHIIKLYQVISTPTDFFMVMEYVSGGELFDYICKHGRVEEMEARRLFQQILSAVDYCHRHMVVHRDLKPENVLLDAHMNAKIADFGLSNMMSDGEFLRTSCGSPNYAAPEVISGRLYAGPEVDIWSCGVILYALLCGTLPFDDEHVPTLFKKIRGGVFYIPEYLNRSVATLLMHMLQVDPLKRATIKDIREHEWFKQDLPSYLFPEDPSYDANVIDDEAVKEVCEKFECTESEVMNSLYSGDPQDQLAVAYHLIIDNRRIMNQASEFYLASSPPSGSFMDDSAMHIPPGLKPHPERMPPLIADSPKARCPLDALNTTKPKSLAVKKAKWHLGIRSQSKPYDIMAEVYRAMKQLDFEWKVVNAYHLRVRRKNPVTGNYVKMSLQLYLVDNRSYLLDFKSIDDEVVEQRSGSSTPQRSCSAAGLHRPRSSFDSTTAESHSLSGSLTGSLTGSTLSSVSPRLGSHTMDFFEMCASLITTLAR
Compound,inhibition [1] [%],inhibition [2] [%],inhibition [3] [%],inhibition [4] [%],inhibition [5] [%],inhibition [6] [%],inhibition [7] [%],inhibition [8] [%],inhibition [9] [%],inhibition [10] [%],inhibition [11] [%],inhibition [12] [%],inhibition [13] [%],inhibition [14] [%],inhibition [15] [%],inhibition [16] [%],inhibition [17] [%],inhibition [18] [%],inhibition [19] [%],inhibition [20] [%]
Nc1nccc(C#Cc2cncnc2Nc2ccc(OCc3cccc(F)c3)c(Cl)c2)n1,6.02,2.82,9.68,3.95,8.92,4.89,10.8,-0.54,2.27,3.24,5.08,8.4,8.79,-0.4,0.61,1.22,7.61,2.66,5.77,3.9
Cc1ccc2c(c1)/C(=N/Nc1ccc(S(N)(=O)=O)cc1)C(=O)N2,12.3,21.7,62.2,2.87,9.92,3.09,12.8,2.35,2.43,2.02,2.25,1.2,3.28,1.05,2.05,0.25,3.5,0.04,0.67,0.46
FC(F)(F)c1ccc(-c2nn3ncccc3c2-c2ccnc(Nc3ccc4c(c3)OCCO4)n2)cc1,4.55,4.03,5.73,5.08,8.29,6.76,11.7,2.95,-0.58,-2.94,-2.19,-3.32,-2.99,-4.88,-4.43,0.08,1.68,3.99,5.26,1.54
NS(=O)(=O)c1cccc(-c2cc3ccncc3cc2OCc2ccccc2)c1,7.06,8.52,11.3,3.31,3.45,2.26,3.2,0.47,0.96,4.23,4.81,4.83,5.07,0.13,-0.46,5.29,6.26,3.17,5.38,6.37
c1ccc(Nc2ncc(-c3ccccc3)o2)cc1,0.19,-0.12,11,0.5,2.07,0.2,3.56,1.22,2.94,2.13,3.27,3.06,6.25,1.79,3.97,6.09,8.99,0.95,2.54,6.27
Cc1cc(Cl)cc2c1NC(=O)C2=NNc1ccc(S(N)(=O)=O)cc1,1.04,0.35,8.3,-1.42,3.61,1.16,3.77,0.2,-0.6,4.14,0.96,2.57,-0.12,-0.56,-3.46,2.43,2.86,1.38,2.55,2.88
Cc1ccc2c(-c3ccnc(Nc4ccc5c(c4)OCCO5)n3)c(-c3ccc(C(F)(F)F)cc3)nn2n1,1.71,-1.23,1.59,-0.85,1.31,0.24,0.79,0.52,9.99,0.68,-1.51,0.22,-0.06,2.15,0.11,1.74,0.1,-0.69,-0.6,2.74
